The record followed here is PubChem BioAssay (Tox21).

A short description of experiment [1]: qHTS assay to identify small molecule agonists of the hypoxia (HIF-1) signaling pathway - cell viability counter screen (AID 1224844; calls by dose curve; also: % is scaled to controls: 0 for no effect and ±100 for the full control effect; nearly all actives have a fitted effect of over 50% in size). The gist of the method: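 Cytotoxicity was measured in parallel with the HRE-driven beta-lactamase readout: after 17 hrs of compound exposure at 37C, HRE-bla ME-180 cells received CellTiter-Glo and luminescence was recorded 30 min later.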
On the technique in general: Quantitative high-throughput screening tests each substance at several concentrations.

Experiment [2] in a line: qHTS assay to identify small molecule agonists of H2AX (AID 1224845; active = well fitted activation curve with a large enough effect in the signal ratio in the repeat runs, not every such curve was filed as active; the % refers to the signal ratio; also: % is scaled to controls: 0 for no effect and ±100 for the full control effect). The gist of the method: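 Wild-type CHO-K1 cells, plated overnight, exposed 3hr at 37C to 15 concentrations (0.76% DMSO final). Lysed, then HTRF anti-pH2AX (S139) cryptate and anti-H2AX-d2 antibodies, 24 hr room temperature; 665/620 nm emission read.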
Experiment [3] can be described thus: qHTS assay to identify small molecule agonists of the hypoxia (HIF-1) signaling pathway (AID 1224846; active = well fitted activation curve with a large enough effect in the signal ratio in the repeat runs, not every such curve was filed as active; the % refers to the signal ratio; also: % is scaled to controls: 0 for no effect and ±100 for the full control effect). An outline of the steps:
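Compounds from the Tox21 10K library, dissolved in DMSO, are tested for induction of a hypoxia response element–controlled beta-lactamase reporter in ME-180 cells. Exposure lasts 17 hrs at 37C after a 5 hr settling period, followed by CCF4-AM FRET substrate.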

A short description of experiment [4]: qHTS assay to identify small molecule agonists of H2AX - cell viability counter screen (AID 1224847; calls by dose curve; also: top concentration of the series differs between compounds; % is scaled to controls: 0 for no effect and ±100 for the full control effect; nearly all actives have a fitted effect of over 30% in size). An outline of the steps:
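CHO-K1 cells plated overnight at 37C, then exposed 3 h at 37C to compounds at 15 concentrations (0.76% DMSO final). Viability by CellTiter-Glo luminescence after 30 min at room temperature.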

Experiment [5] is described as follows: qHTS RealTime-Glo MT Cell Viability Assay in HepG2 cells - 24 hour (AID 1224867). Also: % is scaled to controls: 0 for no effect and ±100 for the full control effect; nearly all actives have a fitted effect of over 50% in size. The gist of the method:
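Cells + NanoLuc/prosubstrate dispensed (600 cells/well) → 5 h at 37 C/5% CO2 → compounds in DMSO transferred → 40 h incubation at 37 C, luminescence read at 0, 8, 16, 24, 32, 40 h.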

Experiment [6] is described as follows: A CellTox Green Cytotoxicity Assay to monitor cytotoxicity in HEK293 cells - 0 hour (AID 1224869). Also: % is scaled to controls: 0 for no effect and ±100 for the full control effect; nearly all actives have a fitted effect of over 50% in size. An outline of the steps:
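Cells (HEK293, 600/well) and dye reagent are dispensed together. After 5 h at 37 C, 23 nL compound is pinned in. Plates stay at 37 C for 40 h with fluorescence read at 0h, 8h, 16h, 24h, 32h and 40h.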

Experiment [7] is described as follows: qHTS RealTime-Glo MT Cell Viability Assay in HepG2 cells - 40 hour (AID 1224870). Also: % is scaled to controls: 0 for no effect and ±100 for the full control effect; nearly all actives have a fitted effect of over 50% in size. The gist of the method:
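HepG2 cells (600/well) mixed with RealTime-Glo MT reagent, settled 5 h at 37 C/5% CO2 before compound addition. Nonlytic NanoLuc luminescence from viable-cell prosubstrate reduction read repeatedly during 40 h treatment at 37 C.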

Experiment [8] is described as follows: qHTS RealTime-Glo MT Cell Viability Assay in HEK293 cells - 32 hour (AID 1224868). An outline of the steps:
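Tox21 10K qHTS, HEK293, 600 cells/well, RealTime-Glo reagent co-dispensed with cells; 5 h preincubation, compound by pintool, 37 C, luminescence at 0–40 h.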

The nature of experiment [9]: qHTS assay to identify small molecule antagonists of the estrogen related receptor (ERR) signaling pathway from Tox21 library (AID 1224848). The gist of the method: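 Compounds dissolved in DMSO are pin-transferred onto ERR reporter cells (2,000 per well) that have settled for 6 h at 37 C. Plates then incubate 18 h at 37 C before ONE-Glo luciferase reagent and a luminescence read 30 min later.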

SMILES strings stand for the structures. A number with no mark means an inactive call. Inconclusive results are not listed. Active and inactive are the calls of the source. Unless noted, calls follow the shape of the dose curve; as a rule, active = well fitted curve in the direction sought with a large enough effect in the repeat runs; inconclusive = weak or mixed curves; inactive = no such curve, though single readings can be large; an effect the other way counts as inactive or inconclusive.

For the molecule `COc1cc2nc(Cl)nc(N)c2cc1OC`, the Potency entry in experiment [1], in [2], in [3], in experiment [4], in [5] and in experiment [6] was “inactive” in each case. Moreover, the Potency result in experiment [7] is “inactive”.

For `CC1OC(=O)C(C)OC1=O` (stereo not given), the Potency result in experiment [1], in [2], in experiment [3], in [4], in [5] and in experiment [8] was “inactive” in each case. For the same molecule, in experiment [7], the Potency result was “inactive”.

As for `c1ccc(CNCCNCc2ccccc2)cc1`, the Potency entry in experiment [1], in experiment [2], in [3], in experiment [4], in experiment [8] and in [6] was “inactive” throughout. Besides, the Potency result in experiment [7] is “inactive”.

In the case of `CCCCC`, the Potency entry in experiment [1], in experiment [2], in [3], in [4], in experiment [5] and in experiment [8] was “inactive” in each case. In addition, the Potency entry in experiment [7] is “inactive”.

Consider `OCCN1CCN(CCCN2c3ccccc3C=Cc3ccccc32)CC1`, for which the Potency result in experiment [1], in [2], in experiment [3], in experiment [4], in experiment [5] and in experiment [6] was “inactive” each time. Besides, the Potency entry in experiment [7] is “inactive”.

`CCOc1ccc(N=Nc2ccc(/C=C/c3ccc(N=Nc4ccc(OCC)cc4)cc3S(=O)(=O)O)c(S(=O)(=O)O)c2)cc1`: the Potency result in [1], in experiment [2], in experiment [3], in experiment [4], in experiment [8] and in experiment [6] was “inactive” each time. Moreover, the Potency entry in [7] was “inactive”.

For the molecule `CC1=CC[C@H](C(C)C)C=C1`, the Potency entry in experiment [1], in [2], in experiment [3], in [4], in experiment [8] and in experiment [6] was “inactive” each time. Further, the Potency result in experiment [7] was “inactive”.

Turning to `C=C(C)C(=O)OCCO`, the Potency entry in experiment [1], in experiment [2], in experiment [3], in [4], in experiment [5] and in experiment [6] was “inactive” throughout. Besides, in experiment [7], the Potency entry is “inactive”.

For the molecule `CCOC(=O)C(=O)CCc1ccccc1`, the Potency result in [1], in experiment [2], in experiment [3], in [4], in [8] and in experiment [6] was “inactive” each time. Moreover, in experiment [7], the Potency entry was “inactive”.

`CCC(C)c1cc(C(C)(C)C)c(O)c(C(C)(C)C)c1` (stereo not given): the Potency result in experiment [1], in experiment [2], in [3], in experiment [4], in [8] and in experiment [7] was “inactive” each time.

Consider `CC1=CCCC(C)(C)C12CCC(C)O2` (stereo not given), for which the Potency entry in [1], in experiment [2], in experiment [3], in experiment [4], in [5] and in experiment [8] was “inactive” throughout. Also, the Potency entry in [7] was “inactive”.

On to `CC1=CC=C(C(C)C)CC1`, for which the Potency entry in [1], in experiment [2], in [3], in experiment [4], in [8] and in experiment [6] was “inactive” in each case. In addition, the Potency result in [7] was “inactive”.

For `Cc1ccc(C(C)OC(=O)C2(C)CCC(C(=O)O)C2(C)C)cc1` (stereo not given), the Potency entry in experiment [1], in experiment [2], in experiment [3], in [4], in [8] and in experiment [6] was “inactive” throughout. Moreover, in [7], the Potency result is “inactive”.

On to `CCO[C@H](Cc1ccc(OCCc2ccc(OS(C)(=O)=O)cc2)cc1)C(=O)O`, for which the Potency result in [1], in experiment [2], in [3], in experiment [4], in experiment [5] and in experiment [8] was “inactive” in each case. Moreover, the Potency entry in experiment [7] is “inactive”.

With `C/C=C/C=C/CO`, the Potency entry in [1], in [2], in experiment [3], in [4], in experiment [5] and in experiment [6] was “inactive” each time. In addition, the Potency entry in [7] was “inactive”.

As to `O=C(O)c1ccccc1Cl`, the Potency entry in experiment [1], in experiment [2], in experiment [3], in experiment [4], in experiment [5] and in experiment [6] was “inactive” each time. In addition, the Potency entry in experiment [7] was “inactive”.

With `NCC(=O)O`, the figures for the activity change, negative = cytotoxicity in experiment [1] and in [4] were 0.428% [at 15.8 µM] and 1.04% [at 31.6 µM], respectively. Further, the activation (H2AX phosphorylation) in [2] is 0.478% [at 31.6 µM]. The activation in experiment [3] is -0.806% [at 15.8 µM]. Also, the results for the activity change, negative = cytotoxic in experiment [8] and in experiment [7] were 7.53% [at 15.8 µM] and 0.792% [at 15.8 µM], respectively. The cytotoxicity in [6] is -0.777% [at 15.8 µM].

In the case of `CN(C)c1ccc(CCO)cc1`, the Potency entry in experiment [1], in experiment [2], in experiment [3], in experiment [4], in experiment [5] and in experiment [6] was “inactive” throughout. In [7], the Potency entry was “inactive”.

For `CC1(c2ccccc2)OC(C(=O)O)=CC1=O` (stereo not given), the Potency entry in experiment [1], in experiment [2], in experiment [3], in [4], in [8] and in experiment [7] was “inactive” each time.

In the case of `CC(=O)c1cccc([N+](=O)[O-])c1`, the Potency entry in [1], in experiment [2], in experiment [3], in experiment [4], in experiment [8] and in [6] was “inactive” in each case. The Potency entry in [7] is “inactive”.

Consider `CCOC(=O)c1cccnc1`, for which the Potency entry in [1], in experiment [2], in [3], in experiment [4], in [5] and in [6] was “inactive” each time. The Potency result in [7] is “inactive”.

On to `CC/C=C\CCOC(=O)CC`, for which the Potency result in experiment [1], in experiment [2], in experiment [3], in [4], in experiment [5] and in experiment [8] was “inactive” each time. Further, the Potency result in experiment [7] was “inactive”.

In the case of `COc1ccnc(CS(=O)c2nc3ccc(OC(F)F)cc3[nH]2)c1OC` (stereo not given), the Potency result in experiment [1], in experiment [2], in [3], in [4], in experiment [5] and in experiment [8] was “inactive” throughout. In addition, the Potency entry in experiment [6] and in experiment [7] was “inactive” throughout.

With `O=C(NCCO[N+](=O)[O-])c1cccnc1`, the Potency entry in experiment [1], in [2], in experiment [3], in experiment [4], in experiment [8] and in experiment [6] was “inactive” in each case. Besides, the Potency result in [7] is “inactive”.

In the case of `CC1CCC(=O)C1=O` (stereo not given), the Potency result in experiment [1], in experiment [2], in experiment [3], in experiment [4], in experiment [5] and in [8] was “inactive” throughout. For the same molecule, the Potency entry in [7] is “inactive”.

Consider `COCC(C)OC(C)=O` (stereo not given), for which the Potency entry in [1], in [2], in experiment [3], in experiment [4], in experiment [5] and in experiment [6] was “inactive” each time. In addition, in experiment [7], the Potency result was “inactive”.

In the case of `CCCCCCCCCCO[C@@H]1O[C@H](CO)[C@@H](O)[C@H](O)[C@H]1O`, the Potency entry in experiment [1], in experiment [2], in experiment [3], in experiment [4], in [5] and in experiment [6] was “inactive” each time. The Potency entry in experiment [7] was “inactive”.

For `O=P(O)(OCc1ccccc1)OCc1ccccc1`, the Potency result in experiment [1], in [2], in [3], in experiment [4], in experiment [5] and in [6] was “inactive” each time. In addition, the Potency entry in experiment [7] is “inactive”.

As to `O=C(O)C(S)C(S)C(=O)O` (stereo not given), the Potency entry in experiment [1], in [2], in experiment [3], in experiment [4], in [8] and in experiment [6] was “inactive” in each case. Further, in [7], the Potency entry was “inactive”.

On to `CCCCC/C=C\C/C=C\CCCCCCCC(=O)NC(C)c1ccccc1` (stereo not given), for which the Potency result in [1], in [2], in experiment [3], in [5], in experiment [8] and in experiment [6] was “inactive” each time. In addition, the Potency entry in experiment [7] is “inactive”. Moreover, in experiment [9], the Potency was 18.8 µM (active).
